This note sets out measurements from PubChem BioAssay AID1628 (Sanford-Burnham Center for Chemical Genomics, 2009).

Screen size: about 190,000 compounds; about 930 (0.49%) were called active. This is one part of the list. Potency and affinity values are given separately. Values without a mark were called inactive.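 How the source made its calls: active means z-score of insulin promoter reporter brightness in nuclei below -3 at 5 µM, with at least 500 cells counted; inconclusive means wells with under 500 cells, flagged as toxic or sparse; inactive means the rest.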

The assay is described as follows: insulin promoter down-regulators in MIN6 cells, imaging, high-content screening, mouse beta cells (AID 1628). To be noted: MIN6 insulin promoter GFP reporter, at 5 µM, stronger effect = lower value.
With `O=C(CNC(=O)c1cccc(F)c1)N/N=C/c1cc(Br)ccc1OC(=O)/C=C/c1ccco1`, the z-score is -8.62 (active).
Then `CCOC(=O)c1ccc2c(c1)nc(C1CCN(S(=O)(=O)c3cccs3)CC1)n2CC`, with -4.13 (active); and `Cc1ccc2nc(C(Cl)(Cl)Cl)nc(N/N=C/c3ccncc3)c2c1`, with 2.39; and `CCC(=O)NC(c1cccs1)c1cc(Cl)c2cccnc2c1O` (stereo unspecified), with -4.24 (active).
In the case of `CCOC(=O)c1c(NC(=O)COC(=O)c2cc(OC)c(OC)cc2[N+](=O)[O-])sc(C)c1C`, the z-score was -7.34 (active).
Then `Cn1ccnc1Sc1nc(Nc2cccc(Cl)c2)nc(N2CCOCC2)n1`, with -0.82; and `COc1ccc(NC(=O)C/C(C)=N/NC(=O)C(=O)Nc2cccc(Cl)c2C)c(OC)c1`, with 0.92; and `COc1cc(NC(=O)CN(C)Cc2ccc(OC(F)F)cc2)c(C)cc1[N+](=O)[O-]`, with -4.52 (active).
`CC1(C)C=Cc2c(c3c(c4c(=O)c(-c5ccc(O)cc5)coc24)OC(C)(C)CC3)O1`: the z-score is -0.78.
Then `CCCOC(=O)C1=C(C)NC2=C(C(=O)CCC2)C1c1cccc(OC)c1OC` (stereo unspecified), with -0.62; and `Nc1nc(N2CCN(C(=O)c3ccco3)CC2)nc2ccc(Br)cc12`, with -3.6 (active).
For the compound `O=C(C1CCC1)N1CCc2cc(S(=O)(=O)NCCN3CCN(c4ccccc4F)CC3)ccc21`, the z-score is -4.42 (active).
Take `COc1cccc(-c2nn(C)c3sc(C(=O)N4CCN(c5ccccn5)CC4)cc23)c1`: the z-score was -10.4 (active).
`Cc1ccc(S(=O)(=O)Cn2nnnc2C(CC(C)C)N2CCN(c3ccccc3)CC2)cc1` (stereo unspecified): the z-score is -4.77 (active).
Next, `CCN(C(=O)CSc1nc2cc(C(=O)OC)ccc2c(=O)n1Cc1ccco1)c1cccc(C)c1`: 4.54; `CCCCn1c(CN2CCN(c3cccc(Cl)c3)CC2)nc2c1c(=O)n(C)c(=O)n2C`: -5.64 (active); `CCC(=O)NC(Nc1ncc(C)s1)(C(=O)OC)C(F)(F)F` (stereo unspecified): 0.55.
Next, `COc1ccc(-c2cc(C(F)F)n3ncc(C(=O)NCC4CCCO4)c3n2)cc1` (stereo unspecified): -5.37 (active); `COc1cc2c3nnc(-c4ccc(F)cc4)c-3cn(Cc3ccccc3)c2cc1OC`: 3.81.
Next, `COc1ccc(Nc2ncnc3c2cnn3Cc2ccccc2)cc1OC`: -4.71 (active); `Clc1cccc(-c2cc3nc4c(c(N5CCNCC5)n3n2)CCCC4)c1`: -0.83.
Take `CCCCN(CC)S(=O)(=O)c1ccc(C(=O)N(CCCN(C)C)c2nc3cc(C)cc(C)c3s2)cc1`: the z-score was -3.82 (active).
For `CCOC(=O)Cc1csc(SCC(=O)Nc2cccc(C#N)c2)n1`, the z-score is 1.27.
With `CCc1nnc(NC(=O)CSc2ccc(-c3cccs3)nn2)s1`, the z-score is 1.38.
Then `COc1ccc(N(C)S(=O)(=O)c2cccc(C(=O)Nc3nc4ccccc4[nH]3)c2)cc1`, with -3.07 (active); and `O=C(O)c1cc(-c2ccncc2)nc2ccc(F)cc12`, with 3.
Next, `CCn1c(=NC(=O)c2ccc(S(=O)(=O)N(C)C)cc2)sc2cccc(OC)c21`: -5.14 (active); `COC(=O)N/N=C\c1cc2c(cc1Br)OCO2`: 0.97; `COc1ccc(N(CCN2C(=O)c3ccccc3C2=O)C(=O)c2cccc([N+](=O)[O-])c2)cc1`: 3.09.
As for `Cc1cccc2sc(NC(=O)C3CCCN(S(=O)(=O)c4cccc5nonc45)C3)nc12` (stereo unspecified), the z-score was 6.61.
Then `OC(CN1CCCCC1)CN(c1ccccc1)c1ccccc1` (stereo unspecified), with -4.02 (active); and `CCc1c(C)nc2ncnn2c1N1CCC(C(=O)NCc2cccc(OC)c2)CC1`, with -5.78 (active); and `COc1cc(-c2cc(=O)c3ccccc3o2)ccc1O`, with -1.08.
Then `Cc1ccc(-n2cc(-c3ccc([N+](=O)[O-])cc3)[nH]c2=S)c(C)c1`, with -6.17 (active); and `CC(C)(C)NC(=S)N/N=C\c1ccc(-c2ccc([N+](=O)[O-])cc2)o1`, with 14.4; and `c1ccc(N2CCN(c3nc(NCc4ccco4)c4ccccc4n3)CC2)cc1`, with -3.05 (active).
Take `CC(=O)Nc1sc(/C(C#N)=C\c2cccc(Cl)c2)nc1-c1ccc(C)cc1`: the z-score was 15.6.
Then `Cn1cc(C(N)=O)c2ccccc21`, with 0.12; and `Oc1ccc(CN2CCC(Cc3ccccc3)CC2)c2cccnc12`, with -5.12 (active).
As for `Cc1cc(N2C(=O)c3ccccc3C2=O)n(C)n1`, the z-score is 3.77.
Then `CC12CCC(C/C1=N/O)C2(C)C` (stereo unspecified), with 0.65.
Take `COC(=O)c1ccc(NC(=O)CSc2nc3cccnc3n2C)cc1`: the z-score is -4.12 (active).
In the case of `CCN1CC=C2C(C1)C(c1ccc(Cl)s1)C(C#N)=C(N)C2(C#N)C#N` (stereo unspecified), the z-score was 15.5.
Then `Cc1cc(C)nc(N2CCC(C(=O)Nc3ccc4c(c3)OCCO4)CC2)n1`, with 3.37; and `N#C/C(=C/c1ccc(N2CCCCC2)o1)C(=O)Nc1ccc2ccccc2c1`, with 12.9; and `Cc1csc(NC(=O)c2sc3nc(-c4cccs4)ccc3c2N)n1`, with 4.58.
In the case of `CCOC(=O)c1ccc2[nH]c3ccccc3c2c1`, the z-score is -0.27.
Then `CC1(C)Cc2c(c(-c3ccccc3)[nH]c(=O)c2C#N)CO1`, with 3.41; and `COC(=O)CCC(NC(=O)c1cc(C)oc1C)C(=O)OC` (stereo unspecified), with 0.79; and `COc1cc(OC)c2cc(C(=O)N/N=C/c3cccc(OC)c3O)[nH]c2c1`, with -3.6 (active).
Next, `Cc1c(-c2cc(C(=O)O)on2)cnn1C`: 1.94; `COC(=O)c1ccc(NC(=O)Nc2ccc(F)cc2)cc1`: -3.46 (active).
In the case of `COCCNC(=O)c1onc(CSc2cccc(C)c2)c1C(=O)O`, the z-score was 3.82.
Next, `CCN(CC)c1ccc(/C=C2\SC(=O)N(C(C)C)C2=O)o1`: 17.4; `COC(=O)c1c(NC(=O)c2ccc(C)c(S(=O)(=O)Nc3ccccc3C)c2)sc2c1CCCC2`: -3.01 (active).
`N#CC1CC(c2ccc([N+](=O)[O-])cc2)=NN1c1ccc([N+](=O)[O-])cc1` (stereo unspecified): the z-score was 5.36.
With `CCOc1ccc(-c2nnn(CC(=O)c3ccc4c(c3)OCCO4)n2)cc1`, the z-score was -0.23.
Then `O=C(C1CCC1)N1CCc2cc(S(=O)(=O)NCc3cccnc3)ccc21`, with -3.56 (active); and `O=C(c1ccc2c(c1)OCO2)N1CCc2ccccc2C1`, with -0.76.
Then `CC1CCc2c(C(=O)N3CCN(S(=O)(=O)c4cccs4)CC3)csc2C1` (stereo unspecified), with -3.81 (active).
Next, `CCN(CC)CC(O)COc1ccc2c(c1)c(C(C)=O)c(C)n2-c1ccccc1` (stereo unspecified): -3.02 (active).
Turning to `CCn1ncc(C2=NOC(C(=O)Nc3cccc(C(C)=O)c3)C2)c1C` (stereo unspecified), the z-score was -3 (active).
With `Cc1ccc(/C(N)=N/OC(=O)c2ccc(F)cc2)cc1`, the z-score is -4.16 (active).
Then `N#CCCn1cc(C(CC(=O)c2ccc(Br)cc2)C(=O)O)c2ccccc21` (stereo unspecified), with -4.89 (active); and `CN1/C(=C/C=C(C#N)C#N)C=Cc2ccccc21`, with 5.52.
Next, `CCCC(=O)c1c(C)c2ccccc2n1C`: 3.01; `COc1ccc(-c2cc(=O)c3cc(OC)ccc3o2)cc1`: -0.37; `COCCNC(=O)Cc1ccc(F)cc1`: 3.03.
In the case of `N#Cc1c(NC(=O)CCCN2C(=O)c3ccccc3C2=O)oc(-c2ccccc2)c1-c1ccccc1`, the z-score was -0.48.
Then `CC(C)OCCCn1c(NN)nc2ccccc2c1=O`, with -4.32 (active); and `CNc1nc2c(c(=O)n(C)c(=O)n2C)n1Cc1ccccc1`, with -5.04 (active); and `N#C/C(=C/c1ccc(N2CCOCC2)o1)C(=O)Nc1ccccc1`, with 4.15.
Take `CCCc1n[nH]c2c1C(=O)C(C(=O)OC)C(C)(C)C2` (stereo unspecified): the z-score is 3.65.
Next, `O=C(NCCCCc1ccccc1)c1ccc(Br)o1`: 1.07; `CCN1C=CC2=C(C#N)C(N)C(C#N)(C#N)C(c3ccccc3C(F)(F)F)C2C1` (stereo unspecified): 11; `Cc1ccc(C2CC(=O)NC(SCc3ccccc3)=C2C#N)o1` (stereo unspecified): 3.43.
Then `CCOc1cccc(-c2nnc3sc(-c4cc(OC)c(OC)c(OC)c4)nn23)c1`, with -3.61 (active); and `O=c1c2cccc3c(N4CCOCC4)ccc(c32)c2nc3ccccc3n12`, with 9.75.
Then `CCn1cc(C(=O)NCCN(C)CCc2ccccc2)c(=O)c2cc(S(=O)(=O)N(C)C)ccc21`, with 3.87; and `Cc1cc2c(ncn2C)c(NS(=O)(=O)c2ccccc2Cl)c1C`, with -4.59 (active); and `CCCN1C(=O)/C(=C/c2c(NCCCOCC)nc3c(C)cccn3c2=O)SC1=S`, with 5.71.
As for `O=C(/C=C/c1ccccc1)NCC(=O)N/N=C/c1ccccc1[N+](=O)[O-]`, the z-score is 3.03.
Next, `CNC(=S)NNC(=O)c1oc2nc(-c3ccccc3)cc(-c3ccco3)c2c1N`: 3.41.
Turning to `C=CCN1C(=O)/C(=C/c2ccc(N(C)C)cc2)S/C1=N\c1nnc(CC)s1`, the z-score was 14.1.
Next, `COc1cc(=O)n(C)c2c(OCC3OC(C)(C)OC3(C)C)cccc12` (stereo unspecified): -0.95.
Next, `Cc1ccc(-c2cn3cccnc3n2)cc1`: 2.84; `CCC(CC)COC(=O)C(C#N)c1nc2ccccc2nc1N1CCN(CC)CC1` (stereo unspecified): -3.84 (active).
Then `CC1CN(Cc2cc(=O)[nH]c(C3CC3)n2)CC(C)O1` (stereo unspecified), with -3.69 (active); and `COC(=O)c1nc2ccccn2c1F`, with 2.02; and `NC(=NCc1ccc2c(c1)OCO2)NC(=O)c1ccccc1`, with -3.43 (active).
On to `Cc1ccc(S(=O)(=O)N2CCCC2C(=O)N(C)Cc2cccs2)cc1` (stereo unspecified), for which the z-score is 4.2.
Next, `CCCCn1c(=O)[nH]c2nc3cc(N)ccc3nc2c1=O`: 4.83.
Then `C=CCn1c(=NC(=O)c2cc(-c3cccs3)nc3ccccc23)sc2cc(S(N)(=O)=O)ccc21`, with 8.96; and `Cc1cc(C)c2nc(NNC(=O)c3ccc(S(=O)(=O)N4CCc5ccccc5C4)cc3)sc2c1`, with -5.92 (active).
Consider `O=[N+]([O-])c1ccc(C2=NN(c3ccccc3)C(c3ccco3)C2)cc1` (stereo unspecified), for which the z-score is 16.5.
Then `c1csc(-c2ccnc3ncnn23)c1`, with -4.89 (active).
